The panel holds about 83,000 compounds, 20% with a hit somewhere; the sample as a whole holds those more often.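 Values shown are percent growth following 48 h exposure of cells in 96-well plates to a single concentration of compound; below 10 was considered active.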 A number with no mark means an inactive call. The source made the active and inactive calls.

Test systems include NCI-H23 lung; NCI-H226 lung; NCI-H322M lung; HOP-62 NSCLC; HOP-92 NSCLC; NCI-H522 lung; A549/ATCC NSCLC; 786-0 renal; COLO 205 colon; NCI-H460 lung.
Assay in all cases: NCI-60 one-dose screen, 48 h (100 = growth as untreated, 0 = no growth, -100 = all killed)
Conditions in all cases: 10 µM unless noted

In the case of `C=C1C(=O)O[C@H]2[C@H]1CC/C(COC(=O)N[C@H](Cc1c[nH]c3ccccc13)C(=O)OC)=C\CC[C@@]1(C)O[C@@H]21`, the growth with NCI-H23 lung was 68.8%; in the test on NCI-H226 lung it was 85.6%; in the test with NCI-H322M lung it was 86.3%; in the test with HOP-62 NSCLC, 64.6%; in the test on HOP-92 NSCLC, 3.25% (active); in the test with NCI-H522 lung it was -71.4% (active). The growth with A549/ATCC NSCLC was 82.4%; in the test on 786-0 renal, -56.3% (active); in the test on COLO 205 colon, -36.2% (active).
In the case of `O=C1CCN2C(=O)Nc3ccccc3C2C1` (stereo unspecified), the growth in the test on NCI-H23 lung was 101%; in the test on NCI-H226 lung, 104%; in the test on NCI-H322M lung, 95.8%; in the test on HOP-62 NSCLC, 109%; with HOP-92 NSCLC, 96.7%; in the test on NCI-H522 lung it was 100%. The growth is 101% with A549/ATCC NSCLC, 99.3% in the test with 786-0 renal and 107% in the test on COLO 205 colon.
As for `COc1ccc2c(c1)C/C(=C\c1cc(-c3ccc4c(c3)OCO4)n[nH]1)C2=O`, the growth in the test with NCI-H23 lung was 111%; in the test with NCI-H226 lung, 86.5%; with NCI-H322M lung, 113%; with HOP-62 NSCLC, 102%; with HOP-92 NSCLC, 87.2%; with NCI-H522 lung, 105%. For the same molecule, the growth was 95.7% in the test on A549/ATCC NSCLC, 106% with 786-0 renal and 105% in the test with COLO 205 colon.
Regarding `CC(=O)O[C@H]1CC[C@]2(C)[C@H]3C(=O)C=C4[C@@H]5C[C@](C)(C(=O)N6CCCNCC6)CC[C@]5(C)CC[C@@]4(C)[C@]3(C)CC[C@H]2C1(C)C`, the growth was 40.1% in the test with NCI-H23 lung; 76.6% in the test on NCI-H226 lung; 19.8% with NCI-H322M lung; -50.4% (active) with HOP-62 NSCLC; 31.1% in the test with HOP-92 NSCLC; 30% in the test on NCI-H522 lung. Besides, the growth is -52.8% (active) in the test with A549/ATCC NSCLC, -71.9% (active) with 786-0 renal and -87.7% (active) in the test with COLO 205 colon.
In the case of `O=C1/C(=C\C(Cl)=C/c2ccc([N+](=O)[O-])cc2)SC(=S)N1CCc1ccc(O)cc1`, the growth with NCI-H23 lung was -57.9% (active); with NCI-H226 lung, -63.3% (active); in the test on NCI-H322M lung, 2.21% (active); with HOP-62 NSCLC, 12.9%; in the test with HOP-92 NSCLC, -3.03% (active); in the test on NCI-H522 lung, 0.0131% (active). Moreover, the growth with A549/ATCC NSCLC was 3.64% (active); in the test on 786-0 renal, -46.4% (active); with COLO 205 colon, -43.8% (active).
Take `C=C(C)[C@@H]1CC[C@]2(C)[C@H](CC=C3[C@@H]4CC(C)(C)CC[C@]4(C(=O)OC)CC[C@]32C)[C@@]1(C)CC/C(N)=N/O`: the growth is 8.68% (active) with NCI-H23 lung; 2.13% (active) with NCI-H226 lung; 85.6% in the test with NCI-H322M lung; 79.3% with HOP-62 NSCLC; 45.9% with HOP-92 NSCLC; 33.5% in the test on NCI-H522 lung. In addition, the values for the growth in the test on A549/ATCC NSCLC, in the test with 786-0 renal and in the test on COLO 205 colon were -28.8% (active), 66.6% and 35.6%, respectively.
`COc1ccc(-c2nc3c(c(C)nn3-c3ccc(F)cc3)c(=O)[nH]2)cc1`: the growth is 83.3% in the test with NCI-H23 lung; 33.1% with NCI-H226 lung; 78.7% in the test with NCI-H322M lung; 58.8% with HOP-62 NSCLC; 91.8% in the test with HOP-92 NSCLC; 81.3% in the test with NCI-H522 lung. The results for the growth with A549/ATCC NSCLC, with 786-0 renal and in the test on COLO 205 colon were 45.9%, 11% and 74%, respectively.
Consider `CC1(C)CC[C@]2(C(=O)NCCNCCN)CC[C@]3(C)C(=CC[C@@H]4[C@@]5(C)CCC(=O)C(C)(C)[C@@H]5CC[C@]43C)[C@@H]2C1`, for which the growth was 93.3% in the test with NCI-H23 lung; 78.1% in the test on NCI-H226 lung; 81.1% in the test with NCI-H322M lung; 70.4% in the test on HOP-62 NSCLC; 39.7% with HOP-92 NSCLC; 27.2% in the test with NCI-H522 lung. Also, the values for the growth in the test with A549/ATCC NSCLC, with 786-0 renal and with COLO 205 colon were 32.6%, 78.3% and -66.6% (active), respectively.
Regarding `O=C(/C=C/c1cccc2ccccc12)Nc1ncc(Cc2ccccc2)s1`, the growth in the test on NCI-H23 lung is 22.1%; in the test on NCI-H226 lung it was 28.4%; with NCI-H322M lung it was 12.5%; in the test on HOP-62 NSCLC it was 28.7%; in the test on NCI-H460 lung, 2.17% (active); with HOP-92 NSCLC it was 70.3%. The growth in the test with A549/ATCC NSCLC was 19.5%; in the test on 786-0 renal, 34.3%; in the test with COLO 205 colon, 12.1%.
With `Cn1cc(-c2nc(-c3c[nH]c4ncccc34)cs2)c2ccccc21`, the growth in the test with NCI-H23 lung is 63.4%; with NCI-H226 lung it was 85.7%; with NCI-H322M lung it was 52.6%; in the test on HOP-62 NSCLC, 92.9%; in the test with HOP-92 NSCLC, 42.6%; in the test with NCI-H522 lung, 84%. Further, the growth was 90.6% in the test with A549/ATCC NSCLC, 90.5% in the test on 786-0 renal and 85.9% in the test with COLO 205 colon.
`CCOC(=O)c1ccc2c(c1)[n+](=O)c(C(=O)C1CCCS1)c(C(F)(F)F)n2[O-]` (stereo unspecified): the growth in the test on NCI-H23 lung is -87% (active); in the test on NCI-H226 lung, -54.9% (active); in the test with NCI-H322M lung, -87.6% (active); in the test on HOP-62 NSCLC, -90.6% (active); in the test on HOP-92 NSCLC, -83.6% (active); in the test with NCI-H522 lung, -83.3% (active). In addition, the growth is -94.9% (active) in the test on A549/ATCC NSCLC, -92.3% (active) in the test with 786-0 renal and -84.8% (active) with COLO 205 colon.
For the molecule `COC(=O)[C@]12CC[C@@H](C)[C@H](C)[C@@H]1C1=CC[C@@H]3[C@@]4(C)C[C@@H](O)OC[C@](C)(C=O)C4C(=O)C[C@@]3(C)[C@]1(C)CC2` (stereo partly specified), the growth in the test on NCI-H23 lung was 5.09% (active); in the test on NCI-H226 lung it was -21.5% (active); in the test with NCI-H322M lung, 27.6%; with HOP-62 NSCLC, 13%; in the test with HOP-92 NSCLC, -28.6% (active); with NCI-H522 lung, -41.9% (active). For the same molecule, the growth in the test with A549/ATCC NSCLC is 7.39% (active); in the test with 786-0 renal it was 2.91% (active); in the test with COLO 205 colon, -94.4% (active).
In the case of `Clc1ccc2[nH]cc(-c3nc(-c4c[nH]c5ncccc45)cs3)c2c1`, the growth was 51.7% in the test on NCI-H23 lung; 63% with NCI-H226 lung; 59.1% with NCI-H322M lung; 54.1% with HOP-62 NSCLC; 43.5% with HOP-92 NSCLC; 46.5% in the test on NCI-H522 lung. Moreover, the results for the growth in the test on A549/ATCC NSCLC, with 786-0 renal and with COLO 205 colon were 21.7%, 27.6% and 18.3%, respectively.
On to `Cc1ccc(NC2CC(=O)N(c3c(C)cc(C)cc3C)C2=O)c(C)c1` (stereo unspecified), for which the growth with NCI-H23 lung was 108%; with NCI-H226 lung, 109%; in the test with NCI-H322M lung it was 101%; with HOP-62 NSCLC, 110%; in the test with HOP-92 NSCLC, 94.5%; in the test on NCI-H522 lung, 98.6%. The growth in the test with A549/ATCC NSCLC is 102%; with 786-0 renal, 105%; in the test with COLO 205 colon it was 123%.

The values above are taken from PubChem BioAssay (NCI).
